Shown is part of a subset that was picked to be rich in hits.
RmlC RmlD mix = RmlC and RmlD coupled enzyme inhibitors, primary screen, biochemical, 384-well, compound mixtures, retest. AID 1532, 2009. hit rate 0.39% among 110,000. RmlC/RmlD coupled enzyme inhibition, 384-well mixture HTS. inhibition, % at 5.5 µM; in the data active = inhibition above about 30%, passing the limit was not always enough
HIV RNase H inh = HIV-1 RT RNase H inhibitors, primary screen, biochemical, fluorescence. RT-RNase H RNA/DNA duplex cleavage. inhibition, % at 10 µM. hit rate 1.9% among 65,000. AID 565, 2006; in the data active = inhibition above about 50%
RmlCD fluor art = counter-screen for RmlC/RmlD inhibitors: fluorescence artifact, dose response, artefact control, biochemical | calls only | shares compounds with RmlC RmlD mix | hit rate 96% among 360 | AID 1696, 2009 | RmlC/RmlD assay fluorescence artifact counter-screen; call rule not given here;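 note: compound alone with no enzyme and no substrates present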
* hit, by the source's call.

Screening Cc1ccc(CNC(=O)c2cc3c(=O)n4cccc(C)c4nc3n(CC3CCCO3)c2=N)cc1 (stereo not drawn) returned HIV RNase H inh -6.
`CCOC(=O)c1sc(NC(=O)CSc2nc3c(cc2C#N)CCC3)c(C#N)c1C` gave HIV RNase H inh 43.
CCc1c(C)c2ccc(O)c(CN(C)C)c2oc1=O was read as RmlC RmlD mix 131*, HIV RNase H inh -9 and RmlCD fluor art active.
CCCCCn1c(N)c(C#N)c2nc3ccccc3nc21 was read as RmlC RmlD mix -11 and HIV RNase H inh -6.
COc1cccc(/C=N/NC(=O)C(=O)NCc2ccco2)c1O was read as RmlC RmlD mix -1.
O=C(COC(=O)Cc1ccc(S(=O)(=O)N2CCOCC2)s1)Nc1ccc2c(c1)OCO2 was read as RmlC RmlD mix 8.
`Cc1ccc(CSc2nc3c(cc2C#N)CCC3)cc1` gave RmlC RmlD mix -9.
`COc1ccc(-c2cc(=NCCC(=O)O)c3cc(C)ccc3o2)cc1` gave RmlCD fluor art active.
`COc1cccc(C2=CC(=O)CC(c3ccco3)C2)c1` (stereo not drawn) gave RmlC RmlD mix 11.
For COC(=O)c1cc(Cl)c(NC(=O)/C=C/c2ccc(Cl)cc2Cl)cc1OC the results were RmlC RmlD mix 62* and RmlCD fluor art active.
`COC(=O)C1=C(C(=O)OC)[C@@H]2N(Cc3ccccc3)c3ccccc3[C@@]23C[C@@H](CO)N(C(=O)NC2CCCC2)C3=N1` gave RmlC RmlD mix 10.
For O=C(c1ccc2c(c1)OCO2)N1CCC2(CC1)Oc1ccc(F)cc1C(=O)C21CC(c2ccccc2)=NO1 (stereo not drawn) the results were RmlC RmlD mix -8.
For CC1CN(C(=O)c2cc3c(=O)n4ccccc4nc3s2)CC(C)O1 (stereo not drawn) the results were RmlC RmlD mix 53*, HIV RNase H inh -20 and RmlCD fluor art active.
For O=C1CN(c2ccc(Cl)cc2)C(=O)CN1NC(=S)Nc1ccc(Cl)cc1 the results were RmlC RmlD mix 2.
Screening Cc1c(CCC(=O)O)c(=O)oc2cc(O)ccc12 returned RmlC RmlD mix 128*, HIV RNase H inh -6 and RmlCD fluor art active.
For CC(=O)NO the results were RmlC RmlD mix 11.
Cc1nn(CC(=O)NCc2cccc3ccccc23)c(=O)c2ccccc12 was read as RmlC RmlD mix -10.
Screening CCOC(=O)c1c(-c2ccccc2)csc1NC(=O)c1ccc(N2C(=O)CCC2=O)cc1 returned RmlC RmlD mix 20.
`CCOC(=O)c1nn(-c2ccc(Cl)cc2)c2nc(-c3ccc(C)cc3)c(C#N)c(=O)n12` gave RmlC RmlD mix 11.
For CCOc1ccc2[nH]c(=O)c(CN(Cc3ccc(F)cc3)C(=O)c3ccco3)cc2c1 the results were RmlC RmlD mix 23 and HIV RNase H inh 42.
For CCOCC(=O)Nc1ccc(-c2cn3cccnc3n2)cc1 the results were RmlC RmlD mix 106*, HIV RNase H inh -8 and RmlCD fluor art active.
For COc1ccc(-c2nc(C#N)c(N3CCC(C(N)=O)CC3)o2)cc1OC the results were RmlC RmlD mix 41* and RmlCD fluor art active.
Screening N#CC1=C(SCC(N)=O)NC2=C(C(=O)c3ccccc32)C1c1ccc(Cl)cc1 (stereo not drawn) returned RmlC RmlD mix 4.
For CC(=O)Oc1ccc2c(c1)cc(C)n2C the results were RmlC RmlD mix -11.
`OCC[C@@H]1C[C@H](O)[C@@H](O)[C@@]2(CCCCO2)O1` gave RmlC RmlD mix 4.
`Cc1cc(-c2nc3ncccc3o2)ccc1N` gave RmlC RmlD mix 69*, HIV RNase H inh -5 and RmlCD fluor art active.
Screening Cc1ccc(S(=O)(=O)c2ccc(Oc3cccc(C)c3)cc2)cc1 returned RmlC RmlD mix -9.
COC(=O)Cc1c(C)c2ccc(OC(=O)c3ccco3)cc2oc1=O was read as RmlC RmlD mix active, HIV RNase H inh -17 and RmlCD fluor art active.
`CCNC(=O)c1cc2c(=O)n3cccc(C)c3nc2n(CCc2ccccc2)c1=N` gave RmlC RmlD mix 59*, HIV RNase H inh -4 and RmlCD fluor art active.
For CC(=O)Oc1c(Cl)c(N2CCOCC2)c(OC(C)=O)c2ccccc12 the results were RmlC RmlD mix 40 and HIV RNase H inh -1.
For O=c1c2ccccc2nc2n1CCN2Cc1ccc(Cl)cc1 the results were RmlC RmlD mix -10 and HIV RNase H inh -22.

Screens deposited in PubChem BioAssay by several laboratories.
